# PubChem BioAssay (NCI)
# About 83,000 compounds went through this panel and 20% of them were active in at least one assay; those are over-represented in the sample as a whole.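 48-hour exposure, single concentration, 96-well plates; percent growth endpoint where 0 means no net growth. Active: below 10.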 Unmarked numbers belong to inactive results. Calls of active or inactive are those of the source.
# Test system: PC-3 prostate
# Assay: NCI-60 one-dose screen, 48 h (100 = growth as untreated, 0 = no growth, -100 = all killed)
# Conditions: 10 µM unless noted
# Description: Growth inhibition of the PC-3 human tumor cell line is measured as a screen for anti-cancer activity. Cells are grown in 96 well plates and exposed to the test compound for 48 hours. Compounds are tested at a single concentration, which is 10^-5 M for most compounds. The reported endpoint is percent growth (GI% or GIPRCNT), where numbers from 0 - 100% represent growth inhibition, and numbers from -100% - 0 represent cell death. For example, a value of 40 represents 60% growth inhibition. A value of 0 means no net growth occurred over the course of the experiment. A value of -40 indicates 40% of cells at the beginning of the experiment died by the end of the experiment. A value of -100 means all cells are dead at the end of the experiment.
# NCI-60 Human Tumor Cell Lines Screen was performed using the standard one-dose NCI protocol, which is described in more detail at https://dtp.cancer.gov/discovery_development/nci-60/default.htm.
# Compounds with GIPRCNT values below 10 were considered active. Activity score was based on GIPRCNT using the following formula: […]
# Score is 0 for GIPRCNT values of 100 or above, 50 for GIPRCNT values of 0, and 100 for GIPRCNT values of -100.
row,Structure (SMILES),growth
1,CC(=O)O[C@H]1CC[C@]2(C)[C@H]3CC=C4[C@@H]5CC(C)(C)CC[C@]5(C(=O)NCCNCCNCCN)CC[C@@]4(C)[C@]3(C)CC[C@H]2C1(C)C,38.9%
2,FC(F)(F)Oc1ccc2nc3nc4ccc[nH]c4cc3c2c1,80%
3,COc1ccc(/C=C/C(=O)c2ccc(O)c(CN3CCN(c4cc5c(cc4F)c(=O)c(C(=O)O)cn5C4CC4)CC3)c2)cc1,18.1%
4,CC1=C[C@H]2c3c(c(O)c(O)c4oc(-c5ccccc5)cc(=O)c34)[C@H](c3cc(O)c(O)c4oc(-c5ccccc5)cc(=O)c34)[C@H]2C(C)(C)C1,5.35% (active)
5,N#Cc1c(-c2ccc(Cl)cc2)nc(NN=Cc2ccco2)nc1N1CCOCC1,68.3%
6,COc1cc(/C=C/c2cc(O)c3cc(C(C)=O)c(=O)oc3c2)cc2c1O[C@]1(C)CC[C@@H](O)C(C)(C)[C@H]1C2,27.4%
7,CC(C)(CCCN=C(N)Nc1ccc(Cl)cc1)c1ccc(F)cc1,52.9%
8,COc1ccc(-c2nc3ccc(-c4nc5ccc(N6CCN(c7ccc(F)cc7)CC6)cc5[nH]4)cc3[nH]2)cc1OC,62.7%
9,CCCOc1cc2ccccc2cc1C(=O)Nc1nc(NC)c2c(ccc3nccc32)[nH]1,-51.5% (active)
10,COc1cccc(/C=C2\Oc3cc(OCCN4CCCC4)ccc3C2=O)c1,83.6%
11,COc1cc2c(cc1-c1c(C)noc1C)ncc1nc(C3CCC(F)(F)CC3)n([C@H](C)COC(F)F)c12,33.1%
12,COc1cc2nc(N3CCCC3)nc(NCc3ccccc3)c2cc1OC,67.2%
13,COc1ccc(Nc2nc(SC)nc(-c3cccc([N+](=O)[O-])c3)c2C#N)cc1,75.8%
14,CN1CCN(Cc2ccc(NC(=O)c3cncc(C#Cc4cncn5ccnc45)c3)cc2C(F)(F)F)CC1,90.3%
15,CCOc1ccc(-n2nc(C(=O)Nc3cc(OC)c(OC)c(OC)c3)nc2-c2cc(OC)c(OC)c(OC)c2)cc1,70.2%
16,CC1=C[C@H]2c3c(c(O)c(O)c4oc5cc(O)ccc5c(=O)c34)[C@H](c3cc(O)c(O)c4oc5cc(O)ccc5c(=O)c34)[C@H]2C(C)(C)C1,29.7%
17,CSc1ccc(-c2n[nH]nc2-c2cc3ccccc3s2)cc1,56.7%
18,C=CC(=O)Nc1cccc(-c2nc(SC)nc(NCc3ccccc3)c2C#N)c1,74.8%
19,C=CC(COC(c1ccccc1)(c1ccccc1)c1ccccc1)N(CC)CC (stereo not given),47.9%
20,CCN(CC)c1ccc(/C=N\NC(=O)/C=C/C=C/c2ccc3c(c2)OCO3)c(O)c1,40.9%

row,Structure (SMILES),growth
1,CNC(=O)c1cc(Oc2ccc(NC(=O)Nc3ccc(Cl)c(OC(F)(F)F)c3)c(F)c2)ccn1,22.1%
2,COc1cc(/C=C/c2cc(/C=C/c3ccc(O)c(OC)c3)n(-c3c(Cl)cccc3Cl)c(=O)n2)ccc1O,34.9%
3,CN(C)S(=O)(=O)c1ccc(S(=O)(=O)Nc2cccc(Cl)c2N2CCCCC2)cc1,60.3%
4,O=S(=O)(Nc1ccc(Cl)c(F)c1)c1ccc(-c2cnc(C3CC3)o2)cc1,29.9%
5,COc1ccc2cc(-c3nn(-c4ccc(C(=O)O)cc4)cc3CO)ccc2c1,98.7%
6,O=C(Cc1ccc(/C=C/C(=O)c2ncc[nH]2)cc1)Nc1ccccc1,57.1%
7,C=CC(=O)Nc1cccc(-c2nc(SC)nc(NCCN3CCOCC3)c2C#N)c1,92.7%
8,CN1C(=O)C2(SCC(C(=O)NCc3ccccc3)N2C(=O)C2CCCCC2)c2ccccc21 (stereo not given),82.8%
9,COc1cccc(Nc2nc(SC)nc(-c3cccc([N+](=O)[O-])c3)c2C#N)c1,71.2%
10,COc1cc2c(cc1-c1c(C)noc1C)ncc1nc(C3CCOCC3)n([C@H](C)COC(F)F)c12,34.3%
11,O=C(N=Nc1c(O)[nH]c2ccccc12)c1cc(-c2ccccc2)on1,101%
12,CC(C)c1c(C(=O)c2ccccc2)c(-c2ccccc2)c(-c2ccc(F)cc2)n1CC[C@@H](O)C[C@@H](O)CC(=O)O,37%
13,COc1cccc(-c2nc3sccn3c2-c2ccnc(NCCCNS(=O)(=O)c3cccc(F)c3)c2)c1,13.6%
14,O=C1CC(=NCC(=O)n2c(-c3ccccc3)nc3ccccc32)NN1,99.2%
15,C=C(C)[C@@H]1CC[C@]2(C(N)=O)CC[C@]3(C)[C@H](CC[C@@H]4[C@@]5(C)C/C(=C/c6ccco6)C(=O)C(C)(C)[C@@H]5CC[C@]43C)[C@@H]12,75.7%
16,COc1cc2c(cc1OC)C(Sc1ccc(SC)cc1)c1c(nc(N)c(C#N)c1N)O2 (stereo not given),-75.8% (active)
17,Clc1ccc2c(NCCCNc3nc(-n4ccnc4)nc4ccccc34)ccnc2c1,73.3%
18,N#Cc1nnn(-c2ccc(S(N)(=O)=O)cc2)c1NCC(=O)c1ccccc1,84.1%
19,O=c1oc2c(C(F)(F)F)cccc2cc1-c1csc(Nc2ccc(OCCF)cc2)n1,21%
20,NC(=NCCCOc1ccc(Cl)cc1)Nc1ccc(C(F)(F)F)cc1,26.9%
